Measured values reported in PubChem BioAssay.
The source made the active and inactive calls.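 The calls were made as follows, unless noted: active = inhibition at or above 50% at 10 µM; inactive = inhibition below 50%.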

Experiments:
[1] = inhibitors of TNFa-induced NFkB p65 translocation, primary screen, imaging, HUVEC, MLSMR starter and 10KST1 sets (AID 438;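 active = inhibition above 20% together with a positive visual image hit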;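 also: compound added about 3h40 before a 20 min TNFalpha stimulation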;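 as to inhibition: signal is the nuclear over cytoplasmic p65 intensity ratio per well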); details: HUVEC TNFa-induced p65 nuclear translocation; cell count: measured here: nuclei count (cytotoxicity indicator), at 2.08 µM; inhibition: at 2 µM, stronger effect = higher value, 0% TNFa-plus-vehicle, 100% no-TNFa wells
[2] = reduction of polyQ htt aggregates in cells – imaging, exon1htt(103Q)mCFP cells, high-content imaging, primary screen (AID 483;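 active = visual image review flags a hit and inhibition of aggregation exceeds 20%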;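 also: compound exposure lasted 3 days before fixation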;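 as to nuclei count: percent of the per-plate median nuclei count of sample wells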); details: exon1htt(103Q)mCFP cell line, aggregate imaging, at 2 µM; inhibition of aggregation: stronger effect = higher value; nuclei count: measured here: cell count, toxicity
[3] = endothelial E-selectin expression blockers – imaging, HUVEC, immunofluorescence, MLSMR starter and 10KST1 sets, primary screen (AID 487;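 active = visually confirmed hit in the image check and inhibition above 20%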;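 as to inhibition: signal is fraction of cell area covered by stained E-selectin grains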;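 as to nuclei count: 100% = median nuclei count of all wells on the same plate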); details: HUVEC TNFalpha-induced E-selectin immunofluorescence imaging, at 2 µM; inhibition: stronger effect = higher value; nuclei count: measured here: cell number, toxicity
[4] = biological target: Voltage-gated potassium channel subunit beta-2 (Rattus norvegicus) (UniProt P62483); test: inhibitors of rat Kvbeta2 reductase activity – biochemical, NADPH fluorescence, primary screen (AID 622;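 active = fluorescence slope higher than the sample average by over 3 SD, cut at about -0.22 in these data, passing the limit was not always enough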;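 also: slope of raw intensity against log time taken from 70 to 1610 s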); details: recombinant KvBeta, 4-cyanobenzaldehyde reduction, at 10 µM, stronger effect = higher value
Voltage-gated potassium channel subunit beta-2 (Rattus norvegicus), sequence (P62483 whole entry, looked up): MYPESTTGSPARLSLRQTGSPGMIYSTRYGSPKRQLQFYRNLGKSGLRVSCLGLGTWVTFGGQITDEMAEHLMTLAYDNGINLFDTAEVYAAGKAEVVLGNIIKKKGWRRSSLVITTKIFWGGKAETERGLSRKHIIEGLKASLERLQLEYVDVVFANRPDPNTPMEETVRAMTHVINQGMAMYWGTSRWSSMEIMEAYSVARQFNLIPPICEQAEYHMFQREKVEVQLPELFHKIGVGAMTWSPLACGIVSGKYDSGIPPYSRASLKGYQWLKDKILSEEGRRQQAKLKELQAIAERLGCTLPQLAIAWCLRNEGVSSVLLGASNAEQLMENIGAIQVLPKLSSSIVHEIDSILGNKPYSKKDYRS

[5] = biological target: Voltage-gated potassium channel subunit beta-2 (Rattus norvegicus) (UniProt P62483); test: enhancers of rat Kvbeta2 NADPH turnover – biochemical, NADPH fluorescence, primary screen (AID 623;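 active = NADPH fluorescence slope more negative than the mean of all samples by about 3 SD, 99.7% confidence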;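 also: fluorescence intensity change per second fitted from 20 to 320 s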); details: Recombinant KvBeta, NADPH fluorescence decrease slope, 10 min; at 10 µM; stronger effect = lower value
[6] = biological target: Alpha-2C adrenergic receptor (Homo sapiens) (UniProt P18825); test: compounds altering alpha2C-coupled GIRK flux – cell-based, HEK293 alpha2C/GIRK1/2, thallium flux, primary screen (AID 624;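 active = fluorescence slope after compound addition differing from the mean of all screened samples at 99.7% confidence, in either direction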;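 also: slope of fluorescence ratio to pre-addition baseline per second over 15 to 24 s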); details: thallium flux BTC fluorescence, at 10 µM, actives lie on both sides
Alpha-2C adrenergic receptor (Homo sapiens), sequence (P18825 whole entry, looked up): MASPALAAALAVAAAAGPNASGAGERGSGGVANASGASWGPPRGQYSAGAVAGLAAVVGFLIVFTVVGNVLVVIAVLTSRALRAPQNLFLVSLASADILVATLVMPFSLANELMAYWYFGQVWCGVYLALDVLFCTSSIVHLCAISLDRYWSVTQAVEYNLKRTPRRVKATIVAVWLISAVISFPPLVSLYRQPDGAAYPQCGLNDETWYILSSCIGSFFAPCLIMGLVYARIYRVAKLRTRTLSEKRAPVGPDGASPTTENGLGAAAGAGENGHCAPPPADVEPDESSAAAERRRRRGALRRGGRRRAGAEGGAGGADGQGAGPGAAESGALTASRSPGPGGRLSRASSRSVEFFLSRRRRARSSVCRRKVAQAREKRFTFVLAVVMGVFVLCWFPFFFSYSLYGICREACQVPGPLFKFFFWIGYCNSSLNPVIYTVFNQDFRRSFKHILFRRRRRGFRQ

[7] = blockers of RIG-like receptor reporter activation – cell-based, Sendai virus stimulus, luciferase, 10K MLSCN set, TLR/RLR signaling modifier project, primary screen (AID 602276); details: HEK293 RL24 IRF3 luciferase reporter, at 10 µM, stronger effect = higher value;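 also: firefly luciferase from ISG56 promoter only with Renilla not read in this screen; 0% = Sendai virus plus DMSO and 100% = medium plus DMSO without virus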
[8] = TLR3 IRF3 reporter activation blockers – cell-based, poly I:C stimulus, luciferase, 10K MLSCN set, primary screen (AID 602277;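 active = inhibition of the reporter signal at or above 50%; inactive = inhibition below 50%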); details: HEK293-TLR3 RL24 IRF3 luciferase reporter, at 10 µM, stronger effect = higher value

| SMILES | cell count [1] | inhibition [1] | inhibition of aggregation [2] | nuclei count [2] [%] | inhibition [3] | nuclei count [3] [%] | fluorescence slope [4] | NADPH fluorescence slope [5] | slope [6] | inhibition [7] | inhibition [8] |
| --- | --- | --- | --- | --- | --- | --- | --- | --- | --- | --- | --- |
| CCOCCCn1c(=NC(C)=O)c(C(=O)OCC)cc2c(=O)n3ccccc3nc21 | 473 | -3.3% (inactive) | 2.4% (inactive) | 108 | -119% (inactive) | 129 | -0.114 (inactive) | -3.8e-05 (inactive) | 0.00394 (inactive) | -7.28% (inactive) | -15% (inactive) |
| O=C(NCC(c1cccnc1)N1CCOCC1)c1ccco1 (stereo not drawn) | 453 | 2.4% (inactive) | -3.5% (inactive) | 100 | -42.3% (inactive) | 129 | -0.336 (inactive) | 3.2e-06 (inactive) | 0.00285 (inactive) | 15.9% (inactive) | 31% (inactive) |
| N#CC(C(=O)NCCc1ccccc1)c1nc2ccccc2nc1N1CCOCC1 (stereo not drawn) | 389 | 5.7% (inactive) | -43.6% (inactive) | 103 | -176% (inactive) | 118 | -0.401 (inactive) | -2e-05 (inactive) | 0.00348 (inactive) | -27.6% (inactive) | -40.4% (inactive) |
| Cc1cc(C)c(NC(=O)Cn2cc3c(n2)CCCC3)c(C)c1 | 738 | -7.9% (inactive) | -4.1% (inactive) | 76.3 | -1.2% (inactive) | 110 | -0.515 (inactive) | -2e-05 (inactive) | 0.00662 (inactive) | 26.1% (inactive) | 11.6% (inactive) |
| Cc1ccc(S(=O)(=O)Nc2nc3ccccc3nc2NCc2ccco2)cc1 | 686 | 7.1% (inactive) | -2% (inactive) | 103 | -39.6% (inactive) | 110 | -0.376 (inactive) | 6.7e-06 (inactive) | 0.00699 (inactive) | -21.6% (inactive) | -121% (inactive) |
| Cn1c(Cc2ccccc2)nnc1SCC(=O)N1CCOCC1 | 492 | -0.8% (inactive) | -33% (inactive) | 103 | -74.1% (inactive) | 123 | -0.276 (inactive) | -4.7e-05 (inactive) | 0.00541 (inactive) | 10.3% (inactive) | 13.5% (inactive) |
| Cc1noc(C)c1CSc1nc2ccccc2s1 | 588 | -2.3% (inactive) | -7.7% (inactive) | 113 | -4.7% (inactive) | 102 | -0.515 (inactive) | 2.9e-05 (inactive) | 0.00595 (inactive) | 4.37% (inactive) | -21.8% (inactive) |
| CC(C)CNc1oc(-c2ccc(F)cc2)nc1C#N | 696 | -2.9% (inactive) | -21% (inactive) | 108 | -41.9% (inactive) | 118 | -0.543 (inactive) | -5e-06 (inactive) | 0.00664 (inactive) | -4.19% (inactive) | 2.46% (inactive) |
| Cc1csc(NC(=O)c2ccoc2C)n1 | 435 | 1.3% (inactive) | -7.1% (inactive) | 90.7 | 9% (inactive) | 97.9 | -0.534 (inactive) | 2.1e-05 (inactive) | 0.00451 (inactive) | -53.3% (inactive) | -87.5% (inactive) |
| COc1cc2c3c(c1)/C(=C1/SC(NC(C)=O)=NC1=O)C(=O)N3C(C)(C)C=C2C | 381 | -2% (inactive) | 7.7% (inactive) | 91.9 | -35.9% (inactive) | 91 | -0.467 (inactive) | -2e-05 (inactive) | 0.00288 (inactive) | 18% (inactive) | 16.3% (inactive) |
| CCC(C)(C)n1nnnc1C(c1ccc(OC)c(OC)c1)N1CCN(c2ccc(F)cc2)CC1 (stereo not drawn) | 406 | 4% (inactive) | -1% (inactive) | 96.8 | 10.4% (inactive) | 106 | -0.442 (inactive) | -2.6e-05 (inactive) | 0.00413 (inactive) | 14% (inactive) | 43.5% (inactive) |
| O=C(CCn1c(=O)oc2ccccc21)N1CCN(c2ccccc2Cl)CC1 | 570 | 3.9% (inactive) | -52.3% (inactive) | 22.3 | 26.9% (inactive) | 81.9 | -0.379 (inactive) | -2e-05 (inactive) | 0.0037 (inactive) | 49.8% (inactive) | 19.6% (inactive) |
| COc1ccc2c(c1)C(C)=CC(C)(C)N2C(=O)CSc1nnc(-c2ccc(C)cc2)o1 | 362 | 12.5% (inactive) | 8.3% (inactive) | 106 | 14.4% (inactive) | 117 | -0.451 (inactive) | 4.8e-05 (inactive) | 0.00352 (inactive) | -7.74% (inactive) | 17.4% (inactive) |
| O=C(CSc1nnnn1C1CCCCC1)N1CCc2ccccc21 | 348 | 0.8% (inactive) | -13.7% (inactive) | 101 | 1.9% (inactive) | 120 | -0.566 (inactive) | -4e-05 (inactive) | 0.00388 (inactive) | 9.99% (inactive) | -10% (inactive) |
| COCCN(C(=O)c1csnn1)C(C(=O)NC1CCCCC1)c1cccs1 (stereo not drawn) | 370 | 5% (inactive) | -6.3% (inactive) | 107 | -52.1% (inactive) | 95.8 | -0.335 (inactive) | 5.1e-05 (inactive) | 0.00648 (inactive) | 10.7% (inactive) | 23.1% (inactive) |
| CCc1ccc(NC(=O)CSc2nnc(Cc3cccn3C)n2-c2ccc(OC)cc2)cc1 | 891 | 7.4% (inactive) | -2.2% (inactive) | 111 | -54.1% (inactive) | 117 | -0.609 (inactive) | 1.4e-05 (inactive) | 0.00529 (inactive) | 20.1% (inactive) | 23.6% (inactive) |
| Cc1ccnc(SCCn2c(N3CCCCC3)nc3c2c(=O)n(C)c(=O)n3C)n1 | 249 | 4.4% (inactive) | -9.4% (inactive) | 93.5 | -49.1% (inactive) | 107 | -0.319 (inactive) | 1.8e-05 (inactive) | 0.00339 (inactive) | 10.1% (inactive) | 36.5% (inactive) |
| O=c1c2c(-c3ccccc3)csc2nc2n1CCC2 | 518 | -18.3% (inactive) | -0.8% (inactive) | 87 | 20.1% (inactive) | 144 | -0.588 (inactive) | -8.9e-06 (inactive) | 0.00513 (inactive) | -15.3% (inactive) | 1.9% (inactive) |
| O=C(COC(=O)C12CC3CC(CC(O)(C3)C1)C2)N1CCN(S(=O)(=O)c2ccc(Cl)cc2)CC1 | 371 | 4.7% (inactive) | 0.7% (inactive) | 95.7 | -72.7% (inactive) | 97.2 | -0.33 (inactive) | -1.9e-05 (inactive) | 0.00661 (inactive) | 8.77% (inactive) | 18% (inactive) |
| N#Cc1cnc(SCC(=O)c2ccccc2)nc1N | 682 | -10.7% (inactive) | 8.2% (inactive) | 63.1 | -20.8% (inactive) | 120 | -0.402 (inactive) | -2.9e-05 (inactive) | 0.00488 (inactive) | 4.13% (inactive) | -24.8% (inactive) |
| COc1ccccc1CNC(=O)C1CCC(CNc2c(N3CCOCC3)c(=O)c2=O)CC1 (stereo not drawn) | 739 | -14.6% (inactive) | 22.5% (inactive) | 105 | -1.3% (inactive) | 122 | -0.592 (inactive) | -3e-05 (inactive) | 0.00599 (inactive) | 1.39% (inactive) | 17.5% (inactive) |
| Cn1c(CCNC(=O)c2ccco2)nc2cc(NC(=O)C3CCCCC3)ccc21 | 359 | 0.5% (inactive) | 8.3% (inactive) | 91.1 | 42.2% (inactive) | 88.8 | -0.466 (inactive) | -0.000205 (inactive) | 0.00612 (inactive) | 6.27% (inactive) | 0.497% (inactive) |
| Cn1c(COc2ccc(Cl)cc2)nnc1SCC(=O)NC1CCCCC1 | 328 | -1.3% (inactive) | 19.6% (inactive) | 91.8 | -90.6% (inactive) | 107 | -0.545 (inactive) | -1.7e-05 (inactive) | 0.00395 (inactive) | -9.58% (inactive) | -7.85% (inactive) |
| CCCCn1c(NCc2ccccc2O)nc2ccccc21 | 790 | -6.4% (inactive) | 14.4% (inactive) | 107 | -63% (inactive) | 120 | -0.567 (inactive) | -5.9e-06 (inactive) | 0.00728 (inactive) | 0.354% (inactive) | 25.3% (inactive) |
| COCCn1nnnc1CN(CCCN1CCOCC1)Cc1cc2c(C)ccc(C)c2[nH]c1=O | 612 | -8.8% (inactive) | -0.2% (inactive) | 112 | 19.5% (inactive) | 92.4 | -0.49 (inactive) | 3e-05 (inactive) | 0.00345 (inactive) | -10.5% (inactive) | 15.5% (inactive) |
| Cc1cccc(C(=O)N2CCC(n3nnc4cc(F)ccc43)CC2)c1 | 695 | -12.5% (inactive) | -26.4% (inactive) | 101 | 13.4% (inactive) | 106 | -0.325 (inactive) | -2e-05 (inactive) | 0.0067 (inactive) | 5.99% (inactive) | 6.27% (inactive) |
| CCCCC(CC)CNC(=O)C1CCCN(S(=O)(=O)c2cnc[nH]2)C1 (stereo not drawn) | 565 | 8.7% (inactive) | 2.1% (inactive) | 75.2 | 0.3% (inactive) | 104 | -0.491 (inactive) | -1.6e-05 (inactive) | 0.00613 (inactive) | 10.8% (inactive) | 15.8% (inactive) |
| O=C(CC(=O)c1cc(Cl)ccc1O)c1ccccc1 | 435 | 3.8% (inactive) | -1.9% (inactive) | 99.3 | -68.1% (inactive) | 126 | -0.41 (inactive) | 2.8e-05 (inactive) | 0.00798 (inactive) | -30.5% (inactive) | -67.7% (inactive) |
